HT1080 IDH1KD tx: qHTS for induction of synthetic lethality in tumor cells producing 2HG: qHTS for the HT-1080-IDH1KD cell line | AID 686971, 2013 | HT-1080 IDH1 knockdown viability, ATP luminescence, 48 h | 360,000 compounds, 2% hits | Potency, µM (highest dose often 46.1 µM), without a hit: at the top dose activity, negative = toxicity, hits mostly cytotoxic;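 note: potency is the fitted concentration of half-maximal effect; 0% = DMSO wells and -100% = cell-free medium wells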
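Luminescent ATP read-out (CellTiter-Glo, 10 min at room temperature) after 48 h compound exposure at 37 °C gave viability of IDH1-knockdown HT-1080 cells. Activity was normalised to DMSO and cell-free wells, then fitted as concentration-response curves.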
TDP1 cell CPT: qHTS for Inhibitors of human tyrosyl-DNA phosphodiesterase 1 (TDP1): qHTS in cells in presence of CPT; chicken DT40 Tdp1-/-;hTDP1 cells + 20 nM CPT, ATP luminescence, 48 h; Potency, µM (titrated, usually from 46.2 µM), without a hit: at the highest dose activity change, negative = growth inhibition, hits mostly inhibitors; 420,000 compounds, 12% hits; AID 686979, 2013; note: potency is the fitted concentration of half-maximal effect; nearly all actives have a fitted effect of over 55% in size
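Chicken DT40 Tdp1-/- cells complemented with human TDP1, 400 cells/well, exposed to compounds plus 20 nM camptothecin for at least 48 h at 37 C; viability read as ATP content by CellTiter-Glo luminescence.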
DT40 TDP1 no CPT: qHTS for Inhibitors of human tyrosyl-DNA phosphodiesterase 1 (TDP1): qHTS in cells in absence of CPT; Potency, µM (doses to about 46.2 µM), for inactives: top-dose activity change, negative = growth inhibition, actives largely listed as inhibitors; AID 686978, 2013; 420,000 compounds, 15% hits; DT40 Tdp1-/- hTDP1 cells, no CPT, ATP luminescence, 48 h; note: potency is the fitted concentration of half-maximal effect; nearly all actives have a fitted effect of over 55% in size
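Luminescent ATP content (CellTiter-Glo) served as the growth readout. Knockout chicken DT40 cells expressing human TDP1 were exposed to compounds without camptothecin for a minimum 48 hr at 37 °C.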
12-LOX inh: Primary qHTS assay for inhibitors of human arachidonate 12S-lipoxygenase (ALOX12): Round 2; Potency, µM (doses to about 108 µM), for inactives: top-dose activity change, negative = inhibition, actives largely listed as inhibitors; Polyunsaturated fatty acid lipoxygenase ALOX12 (Homo sapiens), P18054; 580,000 compounds, 1.1% hits; purified 12hLO, xylenol orange hydroperoxide absorbance; note: potency is the fitted concentration of half-maximal effect
Target sequence (P18054 whole entry, looked up): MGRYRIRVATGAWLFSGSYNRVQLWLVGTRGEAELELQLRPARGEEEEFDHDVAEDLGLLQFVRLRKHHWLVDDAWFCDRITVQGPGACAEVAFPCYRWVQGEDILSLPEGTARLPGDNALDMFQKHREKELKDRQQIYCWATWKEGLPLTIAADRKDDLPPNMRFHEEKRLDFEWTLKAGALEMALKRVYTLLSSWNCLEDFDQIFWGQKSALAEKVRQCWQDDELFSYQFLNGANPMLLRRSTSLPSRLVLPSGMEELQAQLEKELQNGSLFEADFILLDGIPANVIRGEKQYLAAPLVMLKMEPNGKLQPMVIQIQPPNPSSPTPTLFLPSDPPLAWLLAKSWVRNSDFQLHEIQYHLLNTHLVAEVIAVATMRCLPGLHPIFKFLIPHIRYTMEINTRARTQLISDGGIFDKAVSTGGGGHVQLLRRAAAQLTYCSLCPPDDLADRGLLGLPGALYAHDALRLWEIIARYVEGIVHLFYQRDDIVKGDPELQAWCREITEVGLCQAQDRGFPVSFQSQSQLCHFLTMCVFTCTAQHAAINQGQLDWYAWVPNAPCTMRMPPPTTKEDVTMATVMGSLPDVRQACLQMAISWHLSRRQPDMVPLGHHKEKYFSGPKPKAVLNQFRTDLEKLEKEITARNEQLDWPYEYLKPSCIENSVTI
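Purified human 12hLO at 150 nM in 25 mM Hepes, 0.01% Triton X-100, pH 7.0, preincubated 15 min at room temperature with compound. Reaction started with 40 uM arachidonic acid, 30 min at room temperature. Hydroperoxide measured by Fe-xylenol orange, 573/405 nm absorbance ratio.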
HT1080-NT tox: qHTS for induction of synthetic lethality in tumor cells producing 2HG: qHTS for the HT-1080-NT fibrosarcoma cell line. HT-1080-NT fibrosarcoma viability, CellTiter-Glo ATP luminescence, 48 h. Potency, µM (titrated, usually from 46.1 µM), without a hit: at the highest dose activity, negative = less viability, actives largely listed as cytotoxic. 360,000 compounds, 1.6% hits. AID 686970, 2013;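 note: NT is the 2HG producing partner of a matched IDH1 knockdown line; potency is the fitted concentration of half-maximal effect; 0% = DMSO-treated cells and -100% = media-only wells without cells; nearly all actives have a fitted effect of over 55% in size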
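Toxicity toward the 2HG-producing NT line was scored as %Activity, normalised to DMSO and no-cell wells, from CellTiter-Glo luminescence after 48 hours' treatment.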
IL1B secr inh: qHTS for Inhibitors of Inflammasome Signaling: IL-1-beta AlphaLISA Primary Screen; THP-1 LPS/ATP IL-1B secretion, AlphaLISA, 16 h; stronger effect = lower value; activity change, % at 57.5 µM; 360,000 compounds, 4.7% hits; AID 743279, 2014; in the data active = activity change below about -50%; inconclusive = mostly about -30% to -49%
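Secreted IL-1B measured by AlphaLISA bead assay after 16 h compound exposure of THP-1 cells; compounds (final up to 57.5 uM) added 1 h before LPS (250 ng/mL) and ATP (1.25 mM) stimulation; lower signal means less secretion.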
An asterisk follows results filed as active; ? = inconclusive; nt = not tested or not shown; ! = a repeat was not active; [ ] = another dose, or the depositor's remark. The full list was thinned out, with hits kept by preference. Unless noted, calls come from the whole dose curve; as a rule, active = well fitted curve in the direction sought with a large enough effect; inconclusive = small, poorly fitted or top-dose-only effect, or another doubt; inactive = no such curve, though single readings can be large; an effect the other way counts as inactive or inconclusive. Unless noted, % is set by controls: 0 for no effect and ±100 for the full control effect.

SMILES	HT1080 IDH1KD tx	TDP1 cell CPT	DT40 TDP1 no CPT	12-LOX inh	HT1080-NT tox	IL1B secr inh
CC1(C)CC(=O)C=C(c2ccc(-c3ccc(S(C)(=O)=O)cc3)cc2)C1=O	-3.0%	20.6µM*	11.6µM*	?	-0.7%	23.9
Cc1ccc(CNC(=O)[C@H]2C[C@@H]2[C@H](NP(=O)(c2ccccc2)c2ccccc2)c2ccccc2)o1	-0.2%	?	20.6µM*	-9.4%	-8.8%	13.1
N#Cc1cccc(C(=O)Nc2ccc3c(N4CCOCC4)ncnc3c2)c1	nt	nt	nt	33.7%	nt	nt
CCOc1ccc(/C=N/Nc2ccccn2)cc1OC	-10.2%	-32.0%	?	0.0%	-12.4%	-4.2
COc1ccccc1N1C(=O)C2CC(C)=C(C)CC2C1=O (configuration not stated)	-4.0%	-18.0%	-21.1%	1.7%	-0.3%	22.1
CN(CC(=O)Nc1ccccc1OC(F)(F)F)S(=O)(=O)c1ccc(F)cc1	nt	nt	nt	17.9%	nt	nt
COCOCCn1cc(CN2CCS(=O)(=O)N(Cc3ccc(-c4ccc(OC)nc4)cc3)C(C(C)C)C2=O)nn1 (configuration not stated)	-9.8%	13µM*	8.2µM*	?	-10.6%	-17.7
CC1=C(C(=O)NCc2cccc(Br)c2)C2(CCCCC2)OC1=O	nt	14.6µM*	23.1µM*	-14.7%	nt	nt
COc1ccccc1N=C(C)C1=C(O)CC(c2ccccc2)CC1=O (configuration not stated)	?	0.517µM*	0.82µM*	-8.6%	?	31.6
N#Cc1c(F)cccc1N1CCN(Cc2ccc3c(c2)OCO3)CC1	-19.7%	16.4µM*	?	5.0%	-21.5%	-13.6
O=C1c2c(-c3nc(-c4ccsc4)no3)nnn2CCN1CC1CCCO1 (configuration not stated)	nt	nt	nt	14.6%	nt	nt
COc1ccccc1N1CCN(C(=O)c2sc3ncnc(N4CCN(c5ccccn5)CC4)c3c2C)CC1	29.1µM*	4.61µM*	4.61µM*	nt	14.6µM*	-75.4*
CCOc1ccc(Cl)cc1-c1cc(C(=O)NC2CCCCC2)[nH]n1	0.1%	18.4µM*	16.4µM*	-9.1%	?	-9.6
Cn1cccc1C(=O)N1CCC(N2C(=O)C(O)C23CCCCC3)CC1 (configuration not stated)	nt	nt	nt	17.5%	nt	nt
CC(C)c1cccc(NC(=O)c2n[nH]c(=O)c3ccccc23)c1	nt	nt	nt	-9.7%	nt	nt
CCOc1ccccc1C1NC(=O)N(CC(=O)NCc2ccc(C)cc2)C2=C1C(=O)OC2 (configuration not stated)	nt	nt	nt	7.4%	nt	nt
CC(C)c1ccc(NC(=O)Cc2c[nH]c3ccccc23)cc1	nt	nt	nt	-5.5%	nt	nt
COc1cccc(CC2(CO)CCCN(Cc3ccc(-c4ccco4)cc3)C2)c1 (configuration not stated)	?	23.1µM*	20.6µM*	-21.7%	?	7.0
COc1ccc2c(c1)C=C(CN1CCCn3nc(C(C)O)cc3C1)CO2 (configuration not stated)	nt	nt	nt	30.0%	nt	nt
Cc1ccc(NC(=O)C2C(=O)N(CCO)C3(C)CC2c2ccccc2O3)cc1 (configuration not stated)	0.0%	-17.6%	-17.9%	-15.7%	2.1%	-15.4
O=C(CSc1nnc2ccccn12)NNC(=O)c1ccccc1F	0.8%	7.1%	0.3%	-4.5%	-2.7%	-14.6
CCOC(=O)COc1ccc2c(C)c(CCC(C)C)c(=O)oc2c1	nt	nt	nt	40.1%	nt	nt
CCOC(=O)c1c(C)[nH]c(C(=O)C(C)OC(=O)c2cccc(OCc3c(C)noc3C)c2)c1C (configuration not stated)	?	20.6µM*	18.4µM*	2.4%	-15.4%	?
C[N+](C)(C)CCOC(c1ccccc1)c1ccccc1	nt	nt	nt	-0.2%	nt	nt
O=C(COc1ccc2oc(-c3ccccc3)cc(=O)c2c1)NCc1ccco1	?	?	29.1µM*	nt	-15.9%	-3.1
SMILES	HT1080 IDH1KD tx	TDP1 cell CPT	DT40 TDP1 no CPT	12-LOX inh	HT1080-NT tox	IL1B secr inh
Cc1ccc(C(=O)N2CCN(c3nnc4ccccn34)CC2)cc1C	nt	nt	nt	39.3%	nt	nt
CCOc1ccc(C(=O)Nc2cccc(NC(=O)c3ccco3)c2)cc1Cl	nt	?	16.4µM*	-20.2%	nt	nt
O=C(Nc1ccncc1)Nc1cccc(Cl)c1Cl	-21.3%	23.1µM*	?	0.0%	-23.8%	-21.7
Cc1csc(NC(=O)c2cc3c(s2)CCCCC3)n1	?	?	14.6µM*	0.0%	?	-63.0*
O=C(NCC1CCCO1)c1ccccc1-c1nc(-c2ccc(Cl)cc2)no1 (configuration not stated)	0.0%	18.4µM*	18.4µM*	-14.5%	-13.5%	-27.4
CCOc1ccc2nc(NCCNC(=S)NCCCN(C)C)c(C#N)cc2c1	?	?	25.9µM*	-19.9%	-24.4%	nt
COc1ccc(NC(=O)Cn2c(=O)n(CCCC(=O)NCc3ccccc3OC)c(=O)c3ccccc32)cc1Cl	nt	?	-20.6%	-28.3%	nt	nt
O=C(Nc1ccccc1)Nc1cccc(NC(=O)Nc2ccccc2)c1F	0.0%	4.2%	-1.8%	0.0%	-3.3%	19.7
CS(=O)(=O)N(CCCC(=O)Nc1ccc2c(c1)OCCO2)c1ccc(Cl)cc1	nt	nt	nt	-18.6%	nt	nt
COc1ccc(/C=N\NC(=O)C2C(=O)NCC2c2ccccc2)cc1O (configuration not stated)	12.4%	7.31µM*	16.4µM*	-21.1%	11.1%	0.0
Cc1c(Nc2ncccc2C(=O)O)cccc1C(F)(F)F	11.8%	?	4.04µM*!	-2.6%	-0.9%	21.8
CCN(Cc1ccccc1)C(=O)Cn1cnc2c(cnn2C)c1=O	nt	nt	nt	10.2%	nt	nt
